Here are results for 5 compounds from PubChem BioAssay (EPA / NIEHS).

Inconclusive results are not listed. More than one record can exist for a structure, and the calls need not agree. Calls of active or inactive are those of the source. The calls were made as follows, unless noted: active = hit-call score of the fitted dose curve at least 0.9, where 1 is the maximum; inactive = score below 0.9.

Assay [1] has as its target Nuclear respiratory factor 1 (Homo sapiens) (UniProt Q16656). In words: ATG_NRF1_CIS: Attagene CIS-FACTORIAL HepG2 Assay for human Nuclear Respiratory Factor 1 (NRF1) Orphan Gene (AID 2282987). The settings on record: HepG2 NRF1 cis-element reporter, Attagene multiplex; actives raise or lower the signal. In a few lines: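 Endogenous NRF1-driven reporter transcription measured in transiently transfected human HepG2 liver cells. Readout: reporter mRNA by RT-PCR and capillary electrophoresis with fluorescence detection, 24 h post-dosing. Gain or loss of signal fitted relative to DMSO baseline.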

The nature of assay [2]: ATG_NFI_CIS: Attagene CIS-FACTORIAL HepG2 Assay for human Nuclear Factor I (NFI) (AID 2282989). To be noted: HepG2 cis-regulatory reporter, NFI response element transcription; actives raise or lower the signal. Put shortly: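 After transient transfection of HepG2 with cis-promoter reporter constructs and 24 h dosing, RNA is reverse-transcribed, amplified, 6-FAM end-labelled and HpaI-digested before capillary analysis. Bidirectional curve fitting against DMSO.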

For assay [3], the target named is Myc proto-oncogene protein (Homo sapiens) (UniProt P01106). In words: ATG_Myc_CIS: Attagene CIS-FACTORIAL HepG2 Assay for human Myelocytomatosis (Myc) Proto-Oncogene Transcription Factor (AID 2282990). The settings on record: HepG2, Attagene cis-reporter transcription factor activity; actives raise or lower the signal. In a few lines: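 Cells of the HepG2 human liver line bear multiple cis-driven reporter transcription units. Reporter mRNA after 24 h exposure is reverse-transcribed, amplified, labelled and resolved by capillary electrophoresis, with gain- or loss-of-signal fitting relative to DMSO.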

Assay [4] can be described thus: ATG_NF_kB_CIS: Attagene CIS-FACTORIAL HepG2 Assay for human Nuclear Factor Kappa B (NF-kB) (AID 2282991). The settings on record: HepG2 Attagene cis-factorial NF-kB reporter mRNA; actives raise or lower the signal. In a few lines: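 Read-out: reporter transcript levels quantified by RT-PCR plus capillary electrophoresis of 6-FAM-labelled, HpaI-cut fragments. Transfected HepG2 cells, 24 h compound exposure, endogenous NF-kB-driven cis element; gain or loss scored versus DMSO.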

A short description of assay [5]: ATG_NRF2_ARE_CIS: Attagene CIS-FACTORIAL HepG2 Assay for human Nuclear Factor Erythroid 2 Related Factor 2 (NFR2) response to Antioxidant Response Elements (ARE) (AID 2282992). The settings on record: HepG2 Attagene ARE/NRF2 reporter, transcription factor activity; actives raise or lower the signal. Put shortly:
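Endogenous transcription factor activity in human liver HepG2 cells is tracked via a cis-element-driven reporter within a multiplexed set. mRNA induction is read by RT-PCR and capillary electrophoresis after 24 h, with DMSO as baseline.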

Assay [6] is described as follows: ATG_Oct_MLP_CIS: Attagene CIS-FACTORIAL HepG2 Assay for human Octamer-Binding Transcription Factor (Oct) (AID 2282993). The settings on record: HepG2 Attagene cis-factorial Oct reporter, mRNA; actives raise or lower the signal. Put shortly: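 Cells of the HepG2 line express promoter-controlled reporter sequences whose mRNA levels, after 24 h treatment, are measured by RT-PCR and capillary electrophoresis. Increases and decreases are scored relative to DMSO.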

Assay [7] in a line: BSK_3C_TissueFactor: BioMAP Diversity Plus: 3C Assay for Tissue Factor Biomarker Activity (AID 2282997). The settings on record: BioMAP 3C HUVEC, tissue factor biomarker readout; actives raise or lower the signal. Put shortly: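 After a 24 h chemical exposure of primary human umbilical vein endothelial cells, Tissue Factor levels were quantified by ELISA.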
A short description of assay [8]: BSK_3C_uPAR: BioMAP Diversity Plus: 3C Assay for Urokinase-type plasminogen activator receptor (uPAR) Biomarker Activity (AID 2282998). To be noted: BioMAP 3C HUVEC, uPAR biomarker ELISA; actives raise or lower the signal. Put shortly: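 Endothelial primary cells of human umbilical vein origin received test chemical; 24 h later uPAR was assayed by ELISA. Fitting was bidirectional, DMSO as negative control.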

Assay [9] in a line: BSK_3C_VCAM1: BioMAP Diversity Plus: 3C Assay for Vascular cell adhesion molecule 1 (VCAM1) Biomarker Activity (AID 2282999). The settings on record: BioMAP 3C HUVEC, VCAM1 ELISA, cytokine-stimulated; actives raise or lower the signal. Put shortly:
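Activity fitted in both directions relative to DMSO, with ELISA measurement of the surface marker on primary HUVEC (3C) at 24 h post-treatment; parallel SRB staining (0.1% SRB, TCA-fixed, 560 nm) flagged overt cytotoxicity.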

Assay [10] is described as follows: BSK_4H_Eotaxin3: BioMAP Diversity Plus: 4H Assay for Eotaxin 3 Biomarker Activity (AID 2283000).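 Also: CCL26 protein level quantified by ELISA in parallel with SRB cytotoxicity check.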 The settings on record: primary human endothelial cells (HUVEC); actives raise or lower the signal. In a few lines:
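Chemicals were added to human umbilical vein endothelium cultures, and Eotaxin-3 was quantified by ELISA at 24 h. Values were derived by bidirectional fitting with DMSO serving as negative control and activity baseline.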

The target of assay [11] is human Peroxisome Proliferator-activated Receptor alpha (PPARa), PPARA (gene 5465) (UniProt Q07869). In words: ATG_PPARa_TRANS: Attagene TRANS-FACTORIAL HepG2 Assay for human Peroxisome Proliferator-activated Receptor alpha (PPARa) (AID 2283001; active = hit-call score of the fitted dose curve at least 0.9, where 1 is the maximum). Put shortly:
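Reporter transcripts quantified by RT-PCR plus capillary electrophoresis after 24 h treatment, fitted upward relative to DMSO. Cells: human HepG2 transiently carrying multiple GAL4-UAS reporter units driven by NR-Gal4 chimeras.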

Read-out in assay [12]: Intercellular Adhesion Molecule 1 (ICAM1), ICAM1 (gene 3383)
In words: BSK_3C_ICAM1: BioMAP Diversity Plus: 3C Assay for Intercellular Adhesion Molecule 1 (ICAM1) Biomarker Activity (AID 2283003). The settings on record: primary human endothelial cells (HUVEC); actives raise or lower the signal. Put shortly:
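Chemicals are dosed onto primary human umbilical vein endothelium (3C system). After 24 h, ICAM-1 is measured by ELISA, and responses are fitted bidirectionally relative to DMSO.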

A short description of assay [13]: BSK_3C_Proliferation: Cell Proliferation Assessment in the BioMAP Diversity Plus: 3C Assay (AID 2283006).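 As to AC50: potency may reflect either rise or fall in cell number versus DMSO.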 To be noted: primary human endothelial cells (HUVEC). Put shortly: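 Cells (human umbilical vein endothelial, sub-confluent) receive test chemical; after 48 h they are fixed in 10% trichloroacetic acid, stained with 0.1% SRB and read at 560 nm. Activity is referenced to DMSO, fitting increases and decreases.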

For assay [14], the target named is Peroxisome proliferator-activated receptor gamma (Homo sapiens) (UniProt P37231). Nature of the assay: ATG_PPARg_TRANS: Attagene TRANS-FACTORIAL HepG2 Assay for human Peroxisome Proliferator-activated Receptor-gamma (PPARg) (AID 2283007; active = hit-call score of the fitted dose curve at least 0.9, where 1 is the maximum). Put shortly:
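Read-out: reporter mRNA induction, detected by fluorescence after RT-PCR and capillary electrophoresis. Transiently transfected human HepG2 liver cells carrying a chimeric NR-Gal4 construct were dosed for 24 h; activity was fitted upward relative to DMSO.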

The target of assay [15] is Nuclear receptor subfamily 1 group I member 2 (Homo sapiens) (UniProt O75469). Nature of the assay: ATG_PXR_TRANS: Attagene TRANS-FACTORIAL HepG2 Assay for human Pregnane X Receptor (PXR) (AID 2283008; active = hit-call score of the fitted dose curve at least 0.9, where 1 is the maximum). In a few lines:
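HepG2 transfected (FuGene 6) with GAL4-UAS reporter units + PXR-Gal4 chimera; dosed 24 h. Total RNA → oligo(dT) RT → PCR → 6-FAM primer extension → HpaI cut → CE. Gain-of-signal vs DMSO.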

In assay [16] the target is Cellular tumor antigen p53 (Homo sapiens) (UniProt P04637). In words: ATG_p53_CIS: Attagene CIS-FACTORIAL HepG2 Assay for human p53 Transcription Factor (AID 2282994). To be noted: HepG2 p53 cis-element reporter, Attagene mRNA; actives raise or lower the signal. Put shortly:
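Steps: transfect HepG2 with multiplexed cis reporter constructs; dose chemicals 24 h; extract RNA, reverse-transcribe, PCR-amplify reporter sequences; FAM-label, HpaI-digest, resolve fragments by CE. Activity fitted both directions relative to DMSO.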

Assay [17] concerns the target human Peroxisome Proliferator-activated Receptor delta (PPARd), PPARD (gene 5467) (UniProt Q03181). Nature of the assay: ATG_PPARd_TRANS: Attagene TRANS-FACTORIAL HepG2 Assay for human Peroxisome Proliferator-activated Receptor delta (PPARd) (AID 2283002; active = hit-call score of the fitted dose curve at least 0.9, where 1 is the maximum). In a few lines: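 Cell-based TRANS reporter: HepG2, transient MRTU transfection, 24 h exposure. Readout = reporter mRNA (RT-PCR/CE, 6-FAM). Gain-of-signal fit vs DMSO control.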

For assay [18], the target named is human Retinoic Acid Receptor beta (RARb), RARB (gene 5915) (UniProt P10826). In words: ATG_RARb_TRANS: Attagene TRANS-FACTORIAL HepG2 Assay for human Retinoic Acid Receptor beta (AID 2283004; active = hit-call score of the fitted dose curve at least 0.9, where 1 is the maximum). In a few lines:
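Transient transfection of HepG2 with multiple reporter units → chemical dosing, 24 h → total RNA isolation → RT with oligo(dT) → reporter-specific PCR, 6-FAM primer extension, HpaI digest → capillary electrophoresis. Positive direction vs DMSO control.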

For assay [19], the target named is Retinoic acid receptor alpha (Homo sapiens) (UniProt P10276). In words: ATG_RARa_TRANS: Attagene TRANS-FACTORIAL HepG2 Assay for human Retinoic Acid Receptor alpha (RARa) (AID 2283005; active = hit-call score of the fitted dose curve at least 0.9, where 1 is the maximum). Put shortly: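 Reporter transcripts, measured by RT-PCR with fluorescent labeling and capillary electrophoresis after 24 h dosing, reflect activity of an exogenous human RARa–GAL4 fusion in transiently transfected HepG2. Fitted for increase relative to DMSO.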

Assay [20] addresses human Retinoic Acid Receptor gamma (RARg), RARG (gene 5916) (UniProt P13631). Nature of the assay: ATG_RARg_TRANS: Attagene TRANS-FACTORIAL HepG2 Assay for human Retinoic Acid Receptor gamma (RARg) (AID 2283009; active = hit-call score of the fitted dose curve at least 0.9, where 1 is the maximum). In a few lines:
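TRANS format measured activity of exogenous NR-GAL4 fusion (RARg) in transfected HepG2 liver cells after 24 h dosing. Induced reporter RNA was detected by RT-PCR/capillary electrophoresis fluorescence, analysed in the positive direction against DMSO.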

human Peroxisome Proliferator-activated Receptor alpha (PPARa), PPARA (gene 5465), sequence (Q07869 whole entry, looked up, the tested form may be a part): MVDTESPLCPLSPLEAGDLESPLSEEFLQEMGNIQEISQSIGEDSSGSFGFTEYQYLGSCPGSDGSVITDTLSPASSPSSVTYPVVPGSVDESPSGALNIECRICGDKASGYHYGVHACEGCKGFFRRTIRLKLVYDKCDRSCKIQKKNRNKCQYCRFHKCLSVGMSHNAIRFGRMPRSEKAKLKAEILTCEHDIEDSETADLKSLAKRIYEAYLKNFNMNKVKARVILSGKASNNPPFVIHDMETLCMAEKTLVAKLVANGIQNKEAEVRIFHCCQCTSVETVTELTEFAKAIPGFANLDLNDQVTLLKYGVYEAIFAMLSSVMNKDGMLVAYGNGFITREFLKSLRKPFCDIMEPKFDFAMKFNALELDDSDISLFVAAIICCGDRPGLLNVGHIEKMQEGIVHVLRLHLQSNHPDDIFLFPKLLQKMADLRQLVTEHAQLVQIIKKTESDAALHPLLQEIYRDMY
Nuclear receptor subfamily 1 group I member 2 (Homo sapiens), sequence (O75469 whole entry, looked up, the tested form may be a part): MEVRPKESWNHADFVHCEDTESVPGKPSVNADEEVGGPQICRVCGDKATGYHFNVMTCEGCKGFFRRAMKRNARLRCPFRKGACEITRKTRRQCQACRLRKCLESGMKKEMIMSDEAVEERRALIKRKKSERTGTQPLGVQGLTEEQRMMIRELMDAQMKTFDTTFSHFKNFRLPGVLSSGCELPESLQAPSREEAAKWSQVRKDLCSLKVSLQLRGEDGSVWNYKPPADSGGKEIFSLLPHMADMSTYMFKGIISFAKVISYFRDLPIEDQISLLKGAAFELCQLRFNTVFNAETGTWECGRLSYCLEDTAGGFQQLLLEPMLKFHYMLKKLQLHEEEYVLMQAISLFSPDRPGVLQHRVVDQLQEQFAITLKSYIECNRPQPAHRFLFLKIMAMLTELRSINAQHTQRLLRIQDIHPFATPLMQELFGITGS
Peroxisome proliferator-activated receptor gamma (Homo sapiens), sequence (P37231 whole entry, looked up, the tested form may be a part): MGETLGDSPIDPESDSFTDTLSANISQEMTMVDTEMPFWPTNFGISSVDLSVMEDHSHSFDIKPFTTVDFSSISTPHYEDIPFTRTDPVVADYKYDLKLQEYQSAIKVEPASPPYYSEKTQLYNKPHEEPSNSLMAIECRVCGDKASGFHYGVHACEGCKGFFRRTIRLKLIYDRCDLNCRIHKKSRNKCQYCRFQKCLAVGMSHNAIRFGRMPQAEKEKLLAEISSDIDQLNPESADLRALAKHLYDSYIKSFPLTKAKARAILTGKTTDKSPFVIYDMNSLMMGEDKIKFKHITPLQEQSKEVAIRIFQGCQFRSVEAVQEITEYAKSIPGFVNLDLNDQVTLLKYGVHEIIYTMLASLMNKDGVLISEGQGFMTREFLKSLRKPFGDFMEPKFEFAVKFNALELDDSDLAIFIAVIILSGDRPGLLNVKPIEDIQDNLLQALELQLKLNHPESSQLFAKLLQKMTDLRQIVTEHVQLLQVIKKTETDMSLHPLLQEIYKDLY
Nuclear respiratory factor 1 (Homo sapiens), sequence (Q16656 whole entry, looked up): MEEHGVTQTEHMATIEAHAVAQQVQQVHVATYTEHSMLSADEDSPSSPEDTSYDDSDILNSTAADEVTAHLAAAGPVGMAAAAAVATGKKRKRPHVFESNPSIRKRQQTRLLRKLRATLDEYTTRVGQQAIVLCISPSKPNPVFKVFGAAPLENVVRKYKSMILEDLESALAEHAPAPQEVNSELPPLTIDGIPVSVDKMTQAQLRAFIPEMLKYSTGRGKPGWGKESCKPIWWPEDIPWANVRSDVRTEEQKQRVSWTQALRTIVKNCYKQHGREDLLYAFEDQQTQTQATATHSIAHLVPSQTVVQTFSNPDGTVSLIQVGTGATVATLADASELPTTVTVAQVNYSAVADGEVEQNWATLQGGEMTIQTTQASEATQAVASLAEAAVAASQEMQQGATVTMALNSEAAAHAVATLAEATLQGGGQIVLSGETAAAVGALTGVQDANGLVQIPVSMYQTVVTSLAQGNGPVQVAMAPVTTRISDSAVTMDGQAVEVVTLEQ
Myc proto-oncogene protein (Homo sapiens), sequence (P01106 whole entry, looked up): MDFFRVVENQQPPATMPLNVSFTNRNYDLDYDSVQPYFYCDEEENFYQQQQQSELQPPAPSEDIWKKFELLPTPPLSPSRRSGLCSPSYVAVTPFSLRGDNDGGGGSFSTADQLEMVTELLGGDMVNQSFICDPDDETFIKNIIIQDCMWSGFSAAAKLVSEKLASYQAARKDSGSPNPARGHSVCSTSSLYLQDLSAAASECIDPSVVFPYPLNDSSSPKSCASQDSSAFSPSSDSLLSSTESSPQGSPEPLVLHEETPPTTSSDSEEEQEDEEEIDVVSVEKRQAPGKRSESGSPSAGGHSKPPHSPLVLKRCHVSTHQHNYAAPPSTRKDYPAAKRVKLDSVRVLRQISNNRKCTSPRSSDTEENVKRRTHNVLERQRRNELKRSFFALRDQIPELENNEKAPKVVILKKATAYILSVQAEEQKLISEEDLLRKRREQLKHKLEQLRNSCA
human Peroxisome Proliferator-activated Receptor delta (PPARd), PPARD (gene 5467), sequence (Q03181 whole entry, looked up): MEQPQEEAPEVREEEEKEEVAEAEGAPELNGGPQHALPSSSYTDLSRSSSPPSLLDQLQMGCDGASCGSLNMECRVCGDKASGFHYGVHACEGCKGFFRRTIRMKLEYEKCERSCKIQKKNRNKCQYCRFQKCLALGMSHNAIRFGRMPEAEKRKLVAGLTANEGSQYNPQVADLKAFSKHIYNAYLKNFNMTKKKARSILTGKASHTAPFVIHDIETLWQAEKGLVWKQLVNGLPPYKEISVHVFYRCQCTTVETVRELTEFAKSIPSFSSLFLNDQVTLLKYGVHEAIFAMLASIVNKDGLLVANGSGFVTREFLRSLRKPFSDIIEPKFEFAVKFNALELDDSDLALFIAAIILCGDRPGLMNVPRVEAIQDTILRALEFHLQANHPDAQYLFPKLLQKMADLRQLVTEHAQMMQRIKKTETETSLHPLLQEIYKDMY
Cellular tumor antigen p53 (Homo sapiens), sequence (P04637 whole entry, looked up, the tested form may be a part): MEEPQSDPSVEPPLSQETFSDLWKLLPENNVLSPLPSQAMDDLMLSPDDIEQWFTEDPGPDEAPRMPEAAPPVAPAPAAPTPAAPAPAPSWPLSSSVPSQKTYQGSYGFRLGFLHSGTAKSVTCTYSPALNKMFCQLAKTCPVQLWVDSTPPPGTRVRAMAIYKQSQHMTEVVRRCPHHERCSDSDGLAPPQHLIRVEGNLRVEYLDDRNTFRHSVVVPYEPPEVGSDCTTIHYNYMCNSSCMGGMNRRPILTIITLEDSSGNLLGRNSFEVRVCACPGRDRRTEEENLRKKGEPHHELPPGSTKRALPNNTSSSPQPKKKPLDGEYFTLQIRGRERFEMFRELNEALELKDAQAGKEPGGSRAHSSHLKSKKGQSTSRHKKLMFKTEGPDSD
human Retinoic Acid Receptor beta (RARb), RARB (gene 5915), sequence (P10826 whole entry, looked up): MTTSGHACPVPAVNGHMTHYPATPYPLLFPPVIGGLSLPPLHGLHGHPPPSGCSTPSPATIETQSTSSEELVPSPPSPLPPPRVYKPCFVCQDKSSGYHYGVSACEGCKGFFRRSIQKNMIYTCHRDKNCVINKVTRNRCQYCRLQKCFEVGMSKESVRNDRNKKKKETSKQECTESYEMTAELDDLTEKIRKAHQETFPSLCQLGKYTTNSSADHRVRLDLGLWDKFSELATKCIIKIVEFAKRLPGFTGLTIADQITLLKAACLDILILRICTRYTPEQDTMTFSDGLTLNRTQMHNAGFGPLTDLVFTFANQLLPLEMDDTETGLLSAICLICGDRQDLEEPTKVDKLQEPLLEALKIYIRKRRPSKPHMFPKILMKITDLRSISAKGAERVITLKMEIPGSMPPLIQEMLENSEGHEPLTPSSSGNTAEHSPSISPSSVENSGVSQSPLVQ
Retinoic acid receptor alpha (Homo sapiens), sequence (P10276 whole entry, looked up, the tested form may be a part): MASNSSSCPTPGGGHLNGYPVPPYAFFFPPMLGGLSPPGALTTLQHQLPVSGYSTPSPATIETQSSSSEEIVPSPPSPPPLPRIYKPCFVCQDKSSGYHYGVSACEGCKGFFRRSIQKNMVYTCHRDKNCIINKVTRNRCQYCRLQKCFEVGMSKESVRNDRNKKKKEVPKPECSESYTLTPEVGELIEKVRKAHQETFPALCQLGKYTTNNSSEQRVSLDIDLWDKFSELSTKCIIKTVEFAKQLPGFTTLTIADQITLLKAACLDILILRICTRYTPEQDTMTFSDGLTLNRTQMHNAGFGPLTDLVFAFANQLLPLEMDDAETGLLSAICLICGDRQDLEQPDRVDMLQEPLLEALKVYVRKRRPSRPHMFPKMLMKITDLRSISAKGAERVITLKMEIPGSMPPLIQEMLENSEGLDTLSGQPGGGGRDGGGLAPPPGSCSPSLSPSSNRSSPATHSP
human Retinoic Acid Receptor gamma (RARg), RARG (gene 5916), sequence (P13631 whole entry, looked up, the tested form may be a part): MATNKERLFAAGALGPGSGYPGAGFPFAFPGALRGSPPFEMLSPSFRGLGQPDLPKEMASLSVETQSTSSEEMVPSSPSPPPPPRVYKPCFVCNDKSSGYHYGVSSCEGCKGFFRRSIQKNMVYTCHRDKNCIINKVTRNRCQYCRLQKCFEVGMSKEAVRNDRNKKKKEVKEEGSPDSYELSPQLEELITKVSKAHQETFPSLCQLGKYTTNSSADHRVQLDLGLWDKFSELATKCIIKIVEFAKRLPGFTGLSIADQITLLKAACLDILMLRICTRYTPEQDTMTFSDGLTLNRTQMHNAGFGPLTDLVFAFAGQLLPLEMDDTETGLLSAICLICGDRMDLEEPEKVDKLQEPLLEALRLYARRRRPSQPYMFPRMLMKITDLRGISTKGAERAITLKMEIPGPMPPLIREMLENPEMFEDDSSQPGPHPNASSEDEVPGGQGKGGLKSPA

With `OCC(F)(F)C(F)(F)C(F)(F)C(F)(F)C(F)(F)C(F)(F)CO`, the compound was classed as inactive in [1], in assay [2], in assay [3], in assay [4], in assay [5] and in [6]. Moreover, the result in assay [7], in assay [8], in assay [9], in assay [10], in [11] and in assay [12] was inactive. Also, the outcome in assay [13], in assay [14] and in [15] was inactive. In assay [13], the AC50 is 15.6 µM (active).
On to `OCC(O)CC(F)(F)C(F)(F)C(F)(F)C(F)(F)C(F)(F)C(F)(F)C(F)(F)C(F)(F)F` (configuration not stated), for which the result in assay [1], in assay [2], in assay [3], in assay [4], in assay [6] and in [16] was inactive. For the same compound, the outcome in assay [7], in [8], in assay [9], in assay [10], in assay [11] and in [17] was inactive. For the same compound, the outcome in [12], in assay [18], in assay [19], in assay [13], in assay [14] and in assay [15] was inactive. Also, the result in assay [20] was inactive.
With `CCc1cccc(C)c1N(C(=O)C(=O)O)C(C)COC` (configuration not stated), the result in [1], in assay [2], in assay [3], in assay [4], in assay [5] and in [6] was inactive. The call in assay [11], in assay [17], in assay [14] and in assay [15] was inactive.
On to `CCCCCCCCCCCCCC[P+](CCCC)(CCCC)CCCC`, for which the compound was called inactive in assay [1], in assay [3], in [4], in assay [11], in assay [17] and in [14]. Besides, the outcome in [15] was inactive. For the same compound, the AC50 in [2] is 1.24 µM (active); in [5] it was 0.719 µM (active); in assay [6], 0.903 µM (active).
`O=S(=O)(OCC(F)(F)F)C(F)(F)C(F)(F)C(F)(F)C(F)(F)F`: the outcome in assay [1], in assay [2], in assay [3], in assay [6], in [7] and in assay [8] was inactive. The result in assay [9], in [10], in assay [11], in [12], in [18] and in [13] was inactive. Also, the compound was called inactive in assay [15]. Besides, the AC50 in [4] was 62.7 µM (active); in [16], 89.1 µM (active); in [8] it was 38.5 µM (active); in assay [14] it was 107 µM (active).
